In the library only some 4.1% were active in any assay of this set; here they are far more common.
ssDAF12 agonist: S. stercoralis DAF-12 activation, primary screen; AID 652126; 370,000 tested, 1% active; activation, % at 6.8 µM; HEK293 ssDAF-12/GRIP1 lit1-tk-luc reporter, luminescence; % of 3 µM dafachronic acid response;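 active = activation above the mean over all tested compounds plus 3 SD, cut at about 0.9% in these data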;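 note: 0% = DMSO-only wells and 100% = 3 µM delta7-dafachronic acid wells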
DAX1 inh-1: DAX1 (NR0B1) inhibition, primary screen; HEK293T StAR-luciferase reporter, SF-1/DAX-1 repression relief; inhibition, % at 6.8 µM; 370,000 tested, 1.1% active; AID 652010;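 active = inhibition above the mean over all tested compounds plus 3 SD, cut at about 3.6% in these data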;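 note: 0% = DAX-1 cells with DMSO and 100% = cells lacking DAX-1 with DMSO; higher inhibition means more luminescence from relief of DAX-1 repression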
DAX1 inh-2: inhibits human nuclear receptor DAX1 | HEK293 Gal4-DAX1 luciferase reporter, luminescence | AID 504766 | 340,000 tested, 0.99% active | inhibition, % at 6.75 µM;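 active = inhibition above the mean over all tested compounds plus 3 SD, cut at about 4.2% in these data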;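 note: 0% = DAX1-transfected cells with DMSO and 100% = empty-vector control cells with DMSO; inhibition shows as a rise in luminescence from relieved DAX1 repression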
Target sequence (P51843 207-470 limits assumed): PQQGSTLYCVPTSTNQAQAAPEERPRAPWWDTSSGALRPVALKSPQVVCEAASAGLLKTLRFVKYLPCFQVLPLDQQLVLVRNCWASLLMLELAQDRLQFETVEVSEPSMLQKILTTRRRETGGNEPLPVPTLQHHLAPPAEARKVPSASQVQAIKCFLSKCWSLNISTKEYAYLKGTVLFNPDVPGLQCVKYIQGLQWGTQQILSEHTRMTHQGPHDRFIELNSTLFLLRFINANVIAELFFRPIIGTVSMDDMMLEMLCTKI
hgDAF-12 ag: hgDAF-12 agonism, primary luciferase screen. HEK293 GAL4-hgDAF12 UAS-luciferase reporter, agonist luminescence; normalized to butyrate control. activation, % at 6.8 µM. 370,000 tested, 1.8% active. AID 687014;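 active = activation above a cutoff set at the mean of all screened compounds plus 3 SD, cut at about 10% in these data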;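 note: 0% = DMSO wells and 100% = sodium butyrate wells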
hcDAF12 agonist: activates DAF-12 receptor from parasite H. contortus; HEK293 hcDAF-12 lit1-tk-luc reporter, luminescence; 0% DMSO, 100% Δ7-dafachronic acid; activation, % at 6.8 µM; 370,000 tested, 1.4% active;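 active = activation above the mean of all tested compounds plus 3 SD, cut at about 5.5% in these data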;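 note: 100% = response to 3 µM Δ7-dafachronic acid high control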
hgDAF12 ag: hgDAF-12 agonism, confirmation assay | shares compounds with hgDAF-12 ag | HEK293 GAL4-hgDAF12 luciferase reporter, agonist mode; percent of butyrate response | activation, % at 6.8 µM | 3,300 tested, 80% active;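 active = mean activation over triplicate wells above the hit cutoff derived from the earlier primary screen, cut at about 11% in these data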;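 note: 0% = DMSO low control and 100% = 2 mM sodium butyrate high control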
LXRb DAF12 ctr: counter-screen for DAF-12 agonists: agonists of human LXR-beta | HEK293 Gal4-LXR luciferase reporter, 24 h | AID 743051 | shares compounds with hgDAF-12 ag | activation, % at 6.8 µM | 3,300 tested, under 10 active;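 active = mean activation of the triplicate above a set limit carried over from the primary screen, none filed active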
The depositor's hits bear a star; · = no result shown.

SMILES	ssDAF12 agonist	DAX1 inh-1	DAX1 inh-2	hgDAF-12 ag	hcDAF12 agonist	hgDAF12 ag	LXRb DAF12 ctr
C/C(CC(=O)Nc1ccc(C)c(Cl)c1)=N\NC(=O)Cc1ccccc1	-1	0	-1	1	-2	·	·
COc1ccccc1/C=C/C(=O)Nc1ccc2c(c1)OCCO2	0	3	-2	17*	5	18*	1
Cc1ccn2cc(-c3cccc(NS(C)(=O)=O)c3)nc2c1	0	2	1	14*	0	11*	0
COCCC(=O)N1CCC(Oc2ccc(C(=O)NCCn3cccn3)cc2)CC1	-1	0	0	1	-1	·	·
COCCn1c(SCC(=O)Nc2ccc(F)cc2F)nc2c([nH]c3ccccc32)c1=O	1	3	0	-3	4	·	·
CN(C)C=Nc1ncc2c([nH]c3ccccc32)c1C#N	-2	0	0	22*	-1	7	0
O=C(CNC(=O)c1ccc(-c2ccccc2)cc1)OCc1ccc(Br)cc1	0	0	0	13*	2	6	0
CC(C)(C)N(Cc1ccccc1)C(=O)CN1C(=O)NC2(CCCCCC2)C1=O	-1	-1	0	-3	-1	·	·
Nc1cc2c(cc1Cl)-c1ccccc1C2=NO	-1	0	3	16*	1	7	0
CN[C@H]1C[C@H]2c3cc(-c4ccc5c(c4)OCO5)ccc3CCN2C[C@H]1[C@H](C)O	-1	0	·	1	-1	·	·
COC(=O)[C@]12C[C@H](CC(=O)N3CCCCC3)C(=O)N(Cc3ccc4c(c3)OCO4)C1=C[C@H](C(C)(C)C)O[C@@H]2C	-1	0	·	-1	0	·	·
Cc1ccc(C)c(NC(=O)c2nc(Cl)ccc2Cl)c1	0	0	1	14*	4	5	0
O=C(/C=C/c1ccccc1Cl)Nc1ccc2c(c1)C(=O)NC2=O	-2	0	0	2	-2	·	·
NC(=O)c1ccc(NC(=O)CSc2nnc(-c3ccccc3)n2-c2ccccc2)cc1	-1	-1	·	3	-1	·	·
CS(=O)(=O)N[C@@H]1C[C@@H]2O[C@@H](CO)CC[C@@H]2O[C@@H]1CCc1ccc(-c2ccccc2F)cc1	-2	-2	·	-1	-1	·	·
CCOCCn1c(SCC(=O)OCc2ccccc2)nc2c1c(=O)[nH]c(=O)n2C	-1	3	1	13*	4	-1	0
Cn1sc(NC(=O)c2ccc(Cl)cc2)nc1=O	0	1	0	3	3	·	·
O=S(=O)(c1ccc(F)cc1)N1CCCc2nc(-c3ccc(Br)cc3)ccc21	-1	-1	·	3	1	·	·
O=C(Nc1cccc(Cl)c1Cl)c1csc([C@@H]2O[C@H](CO)[C@@H](O)[C@H]2O)n1	-1	2	·	7	0	·	·
Cc1ccc(C(=O)NCCc2c[nH]c3ccccc23)c(C)c1	0	1	2	15*	5	12*	0
COc1ccc2nc(NC(=O)c3cccnc3SC)sc2c1	-1	2	0	17*	4	14*	0
CCCCc1c(-c2ccccc2OC)ncn1Cc1c(F)cccc1F	-1	1	·	1	0	·	·
COc1ccc(N(CC(=O)NCCc2ccccc2)C(=O)CCC(=O)Nc2ccccn2)cc1	-1	0	-1	1	1	·	·
Clc1ccc(-c2cc(-c3ccccc3)on2)cc1	0	1	0	8	2	·	·
O=C1c2ccccc2C(=O)N1CCCc1c[nH]c2ccccc12	-1	1	0	0	0	·	·
SMILES	ssDAF12 agonist	DAX1 inh-1	DAX1 inh-2	hgDAF-12 ag	hcDAF12 agonist	hgDAF12 ag	LXRb DAF12 ctr
Cc1cc(OCC(=O)N(C)C2CCCCC2)ccc1Cl	1	3.6*	0	17*	4	10	1
O=C(COc1cc(Cl)c(Cl)cc1Cl)Nc1cccc(O)c1	0	1	3	17*	5	18*	1
CC(=O)Nc1ccc2nc(C3CC3)n(Cc3ccc(Cl)cc3)c(=O)c2c1	0	3	4	8	2	·	·
N/C(=N\OC(=O)Cc1ccccc1)c1ccccc1Cl	0	2	-1	14*	4	6	0
COc1cccc(CN2CC(C(=O)NCCSc3nnnn3C)CCC2=O)c1 (stereo not given)	-1	-1	2	3	-1	·	·
C/C(=N/NC(=O)c1ccc(Br)o1)c1ccncc1	1	2	5.7*	18*	2	0	0
COc1ccccc1NC(=O)CSc1nncs1	0	0	0	1	1	·	·
O=C(NCC1CCCO1)c1cc(-c2ccc(F)cc2)no1 (stereo not given)	0	2	2	18*	4	19*	0
CN1CCN(c2ccc3c(c2)Oc2ccccc2CN(Cc2cn(Cc4cccc(C(F)(F)F)c4)nn2)S3(=O)=O)CC1	-1	-1	·	-2	-3	·	·
O=C(NCCN1CCC(Cc2ccccc2)CC1)C1CCCN(S(=O)(=O)c2ccccc2)C1 (stereo not given)	-2	-3	·	-3	-4	·	·
C[C@@H]1ON(C)[C@H]2C[C@H]3c4[nH]c5c(-c6ccccc6F)cccc5c4CCN3C[C@@H]12	-1	-1	·	2	-2	·	·
Cc1cc(=O)nc2c3ccccc3n(CC(=O)NCCCN3CCOCC3)n12	·	·	1	·	·	·	·
Cc1ccc(Nc2nc(CSc3nnc(-c4ccccc4)n3C)cs2)cc1	0	2	1	14*	4	12*	0
CCOC(=O)[C@H]1[C@H]2COc3ccc(OC)cc3[C@@H]2N2C(=O)c3cc(C)ccc3NC(=O)[C@@]12C	-1	-1	0	-3	-2	·	·
Cc1cc(C(=O)OCCCN(C)C2CN(Cc3cn(Cc4ccccc4C(F)(F)F)nn3)S(=O)(=O)C2)no1 (stereo not given)	-1	-1	·	0	-2	·	·
CC(=O)/C=C(\C)Nc1ccc(-c2cnc(-c3ccccc3)o2)cc1	1	4.0*	4	18*	6.2*	13*	1
COc1ccc(/C=C/C(=O)N2CCN(S(=O)(=O)c3ccccc3Br)CC2)cc1OC	-1	-1	-1	1	-2	·	·
N/C(=N\OC(=O)COc1ccc(Cl)cc1Br)c1ccncc1	1.3*	3	2	16*	5	19*	1
COc1cc(/C=C/c2nc3ccccc3c(=O)[nH]2)ccc1O	0	3.7*	3	17*	3	11*	1
O=C(NCc1ccc(C(=O)NC2CCCC2)cc1)c1cccc(Br)c1	0	0	·	-2	-2	·	·
O=C(Cn1nnc(N2CCOCC2)n1)NN=Cc1ccccc1Cl	-1	-1	·	2	0	·	·
CN(C)CCNc1ncnc2c1ncn2[C@H]1CN(Cc2cccnc2)C[C@@H](CO)O1	-1	1	·	24*	0	-1	0
COc1ccc(-c2cc(C(=O)c3c(N)n(C)c(=O)n(C)c3=O)c3ccccc3n2)cc1	1.7*	1	2	14*	5	10*	0

Screens as filed in PubChem.
